82 compounds from PubChem BioAssay AID651820 (National Center for Advancing Translational Sciences (NCATS), 2012) can be followed below.

The structures appear in SMILES notation. In all, about 340,000 compounds went through this assay and about 12,000 (3.5%) were called active. Entries that show only a call come without a potency. Roughly 18% stayed inconclusive and do not appear here. For the sample, actives were picked, then their nearest neighbours and some compounds at random. More than one record can exist for a structure, and the calls need not agree. Unmarked numbers belong to inactive results. The call rests on the fitted dose curve; in most records, active means well fitted inhibition curve with a large enough effect; inconclusive means small, poorly fitted or top-dose-only effect, or another doubt; inactive means no such curve, though single readings can be large or run the other way.
Potency means the concentration at half of the fitted maximal effect.

This experiment is described as follows: qHTS Assay for Inhibitors of Hepatitis C Virus (HCV). Particulars: Huh7.5.1 HCVcc-Cre infection, luciferase reporter, 44 h; series mostly up to 41.8 µM. An outline of the steps: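 Seed cells (1,000/well) for 4 h; treat with compound and infect with HCVcc-Cre, moi about 0.5. Incubate 44 h, then detect luciferase activity.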
With `CCCCN(C(=O)C(CCSC)N1C(=O)c2ccccc2C1=O)c1c(N)n(CCC)c(=O)[nH]c1=O` (stereo not drawn), the Potency entry is “inactive”.

In the case of `N=C1C(c2nc3ccccc3s2)=C(O)CN1NC(=O)c1ccc([N+](=O)[O-])cc1`, the Potency is 11.2 µM (active).

On to `COc1ccc(C(=O)Nc2ccc(NC(=O)C(C)C)nc2)cc1`, for which the Potency entry is “inactive”.

As for `Oc1c(Cl)cc(Cl)c(Cl)c1Cc1c(O)c(Cl)cc(Cl)c1Cl`, the Potency was 8.91 µM (active) and the activity change, negative = inhibition was -0.125% [at 8.37 µM].

With `COc1ccccc1N1CCN(C(=O)Cn2nnc(-c3cccs3)n2)CC1`, the Potency result was “inactive”.

`CN(C)CC(O)COc1ccc(C(C)(C)c2ccc(OCC(O)CN(C)C)cc2)cc1` (stereo not drawn): the Potency was 10 µM (active).

Regarding `COC(=O)c1ccc(CNC(=O)c2ccc(S(=O)(=O)N3CCCCCC3)cc2)cc1`, the Potency result is “inactive”.

With `COc1ccccc1CCC(=O)NNC(=O)c1ccncc1`, the Potency result was “inactive”.

For `Cc1cc(NC(=O)CSc2nnc(-c3ccco3)n2N)no1`, the Potency entry is “inactive”.

In the case of `CCCC[C@@H]1CN=C(N)N1CCc1cccc(F)c1`, the Potency result is “inactive”.

With `COc1ccc(C(=O)OCc2cc(=O)n3ccsc3n2)cc1F`, the Potency entry is “inactive”.

Regarding `Oc1ccc(N=Cc2c(O)ccc3ccccc23)cc1`, the Potency result was “inactive”.

With `CC(C)(C)c1ccc(C(=O)NCc2ccco2)cc1`, the Potency result is “inactive”.

Turning to `OC(CN=c1sc2ccccc2n1CC(O)COc1ccccc1)COc1ccccc1` (stereo not drawn), the Potency is 11.2 µM (active).

Turning to `COc1ccccc1CNC(=O)COC(=O)c1cccs1`, the Potency result was “inactive”.

With `OCC1(Cc2ccccc2)CCN(Cc2cc3ccccc3o2)CC1`, the Potency entry is “inactive”.

Turning to `Cc1ccc(SCC(=O)Nc2nncs2)cc1`, the Potency entry was “inactive”.

In the case of `CCc1nnc(NC(=O)c2cc(S(=O)(=O)N3CCCCC3)ccc2C)s1`, the Potency entry is “inactive”.

On to `COc1ccc(-n2nc(C(=O)NCC(=O)N3CCCCCC3)c3ccccc3c2=O)cc1Cl`, for which the Potency was 11.2 µM (active).

Consider `CC(C)(CNC(=O)CNC(=O)C1CCCCC1)N1CCOCC1`, for which the Potency result is “inactive”.

With `COc1ccc(S(=O)(=O)N2CCOCC2)cc1NC(=O)COc1ccccc1`, the Potency result is “inactive”.

Turning to `CCCCCCCCCCOC(=O)Cn1c(COc2cccc(OC)c2)[n+](C)c2ccccc21`, the Potency result was “inactive”.

Consider `CCOC(=O)C(=Cc1ccccc1OC)C(=O)OCC`, for which the Potency is 25.1 µM (active).

For `COc1ccc(S(=O)(=O)N2CCOCC2)cc1NC(=O)Cc1c(F)cccc1Cl`, the Potency result was “inactive”.

On to `COc1ccc2ccccc2c1/C=N/NC(=O)c1cc(C)[nH]n1`, for which the Potency entry was “inactive”.

For the compound `CC(=O)Nc1ccc(NC(=O)C(C)OC(=O)C2CC(=O)N(CCc3ccccc3)C2)cc1` (stereo not drawn), the Potency entry was “inactive”.

On to `O=C(Cc1ccc(Cl)cc1)c1ccccc1`, for which the Potency entry was “inactive”.

For the compound `Oc1ccc(Br)cc1C=Nc1ccc2[nH]ncc2c1`, the Potency entry is “inactive”.

As for `O=C(c1ccc2nc(N3CCOCC3)sc2c1)N1CCN(c2ccc(Cl)cc2)CC1`, the Potency result is “inactive”.

Take `Cc1noc(C)c1NC(=O)Nc1ccc2c(c1)C(=O)N([C@H](C)CO)C[C@H](C)[C@@H](CN(C)C(=O)Nc1ccccc1)O2`: the Potency result was “inactive”.

In the case of `CCN(CC)S(=O)(=O)c1ccc(N(C)Cc2ccc(C(F)(F)F)cc2)nc1`, the Potency was 14.1 µM (active).

Regarding `Cc1ccc(NC(=O)CC(=O)Nc2ccc(C)cc2)cc1`, the Potency entry was “inactive”.

`O=C(Cn1cnc2ccccc2c1=O)Nc1cccc(S(=O)(=O)N2CCCCC2)c1`: the Potency was 11.2 µM (active).

`O=C(CCc1ccccc1Cl)Nc1ccc(S(=O)(=O)Nc2nccs2)cc1`: the Potency result is “inactive”.

Regarding `NC(=O)Cc1nc2scc(-c3ccc(Cl)cc3)c2c(=O)[nH]1`, the Potency result was “inactive”.

`CCC1(C)Cc2c(sc3nc(SC)nc(N)c23)CO1` (stereo not drawn): the Potency result is “inactive”.

As for `Cc1occc1-c1nnc(SCC(=O)NC2(C#N)CCCC2)n1C`, the Potency result is “inactive”.

As for `CCn1c(/C=N/NC(=O)c2ccc(OC)cc2)nc2ccccc21`, the Potency is 17.8 µM (active).

As for `CN(CC(=O)Nc1ccc(F)cc1)CC(=O)N1CCCCC1`, the Potency result was “inactive”.

In the case of `CCOc1cc(N2CCOCC2)c(OCC)cc1NC(=O)c1ccc(C)s1`, the Potency was 25.1 µM (active).

In the case of `Clc1ccc(Nc2ccc3ccccc3n2)cc1`, the Potency entry is “inactive”.

`N#CCN(C(=O)COC(=O)C1CC2CCCC(C1)C2=O)c1ccccc1` (stereo not drawn): the Potency entry is “inactive”.

As to `CC(C#N)OC(=O)c1cccnc1SCC(=O)Nc1ccc2c(c1)OCO2` (stereo not drawn), the Potency entry was “inactive”.

For the compound `N#CC1(Nc2ccc(-c3ccc(Cl)cc3)cc2)CCCC1`, the Potency entry was “inactive”.

Consider `COc1ccccc1NC(=O)CSc1nnc(Cc2cccn2C)n1-c1ccc(F)cc1`, for which the Potency result is “inactive”.

As for `OCC(O)C1OCOC(C(O)CO)C1O` (stereo not drawn), the Potency result is “inactive”.

Turning to `COc1ccccc1OCc1ccc(C(=O)NC(C)c2ccccc2)o1` (stereo not drawn), the Potency was 7.08 µM (active).

`O=[N+]([O-])c1ccc(C=NN=Cc2ccc([N+](=O)[O-])cc2)cc1`: the Potency entry is “inactive”.

For the compound `CCCn1c(C)cc(/C=C(\C#N)C(=O)OCC(=O)N(C)c2c(N)n(Cc3ccccc3)c(=O)[nH]c2=O)c1C`, the Potency entry was “inactive”.

As for `CN(C)C(=O)COC(=O)c1cccc(S(=O)(=O)N2CC3(C)CC2CC(C)(C)C3)c1` (stereo not drawn), the Potency result is “inactive”.

As to `COc1cccc2oc(CCc3ccccc3)cc(=O)c12`, the Potency result was “inactive”.

Consider `Cc1csc(NC(=O)Nc2ccccc2[N+](=O)[O-])n1`, for which the Potency entry was “inactive”.

Turning to `CC(=O)c1c(C)[nH]c(C(=O)OCC(=O)Nc2sc3c(c2C#N)CCCC3)c1C`, the Potency is 12.6 µM (active).

For `COC(=O)CNS(=O)(=O)c1ccc(OC)cc1`, the Potency result was “inactive”.

Take `S=C(Nc1ccc(Cl)cc1Cl)N1CCCC1`: the Potency entry was “inactive”.

Take `Cc1cc2nc(C(F)(F)F)cc(-c3cccs3)n2n1`: the Potency result is “inactive”.

As to `CC1CCCN(C(=O)Cn2c(=O)oc3cc(S(=O)(=O)N4CCCCC4C)ccc32)C1` (stereo not drawn), the Potency result is “inactive”.

For `Cc1ccsc1C(=O)OCC(=O)NCCc1ccccc1`, the Potency entry is “inactive”.

For the compound `CC1O[C@@H](OC2C(O)C(C)O[C@H](OC(=O)[C@]34CCC(C)(C)C[C@H]3C3=CCC5[C@@]6(C)CC(O)C(O[C@@H]7OC(CO)C(O)[C@@H](O)[C@@H]7O)[C@@](C)(C(=O)O)C6CC[C@@]5(C)[C@]3(CO)CC4)C2O[C@H]2OC(C)[C@@H](O[C@@H]3OCC(O[C@@H]4OC(CO)C(O)[C@H](O)C4O)[C@@H](O)[C@@H]3O)[C@H](O)C2O)C(O)C(O)C1O` (stereo partly drawn), the Potency entry is “inactive”.

Regarding `COc1ccc(Nc2cc(Cl)ccc2C(=O)O)cn1`, the Potency result is “inactive”.

As for `CC(=O)c1c(C)[nH]c(C(=O)OCC(=O)Nc2cc(S(=O)(=O)N3CCCCC3)ccc2C)c1C`, the Potency entry is “inactive”.

With `NC(=O)C1CCN(C(=O)COc2cccc3cccnc23)CC1`, the Potency entry is “inactive”.

As to `Cc1ccc(C)c(C(=O)COC(=O)Cn2[nH]c(=O)c3ccccc3c2=O)c1`, the Potency entry was “inactive”.

As to `Cn1c(Nc2cccc(Cl)c2)nc2ccccc21`, the Potency entry was “inactive”.

Consider `O=C1N[C@H](Cc2ccccc2)C(=O)N[C@H]1Cc1cn(S(=O)(=O)c2ccccc2)c2ccccc12`, for which the Potency result is “inactive”.

Turning to `Cc1cc2c(cc1C)NC1(C[C@H]3CCC(=O)N4CC[C@@H](C1)[C@@H]34)C(=NC(C)(C)CC(C)(C)C)N2` (stereo partly drawn), the Potency entry was “inactive”.

As for `COC(=O)c1sc(NC(=O)c2ccc(OC)cc2OC)nc1C`, the Potency entry was “inactive”.

`CC(C)(C)CC(C)(C)NCC(O)COCCOc1ccc(Br)cc1` (stereo not drawn): the Potency was 6.31 µM (active).

For `CC1(C)CC(=O)C=C(c2ccc(Cl)c(C(F)(F)F)c2)C1`, the Potency entry is “inactive”.

Take `O=C(Nc1ccccc1Cl)/C(Cl)=C(\Cl)S(=O)c1ccccc1` (stereo not drawn): the Potency was 11.2 µM (active).

On to `CCOC(=O)c1cc(Sc2ccccc2N)cc(C(=O)OCC)n1`, for which the Potency result is “inactive”.

Turning to `C[C@H](CO)N1C[C@H](C)[C@@H](CN(C)C(=O)NC2CCCCC2)Oc2ccc(NC(=O)c3ccncc3)cc2C1=O`, the Potency result was “inactive”.

As for `CCCC(O)(c1ccccc1)C(c1ccccc1)c1ccccn1` (stereo not drawn), the Potency result is “inactive”.

In the case of `C#CCOCCOCCOCCNc1nc(N2CCN(C(=O)CCCCCCCCCCNC(=O)[C@H](CCCCN)n3cc(C)nn3)CC2)nc(N2CCN(C(=O)CCCCCCCCCCNC(=O)[C@H](CO)n3cc(CCCSC)nn3)CC2)n1`, the Potency entry was “inactive”.

`COc1ccc([N+](=O)[O-])cc1-c1nc2ccccc2nc1-c1ccccc1`: the Potency entry is “inactive”.

Consider `COc1ccc(NS(=O)(=O)c2cc(NC(=O)/C=C/c3cc(OC)c(OC)c(OC)c3)ccc2N2CCCCC2)cc1`, for which the Potency result was “inactive”.

Consider `CC/C(=C\c1ccc(Cl)cc1)c1ccncc1`, for which the Potency result is “inactive”.

Turning to `N#CC(Cc1cc2ccccc2n1S(=O)(=O)c1ccccc1)OCc1ccccc1` (stereo not drawn), the Potency result is “inactive”.

Consider `COc1ccc(-c2nc3cc(C)ccn3c2NC2CCCCC2)cc1SC1CCCCC1`, for which the Potency is 3.55 µM (active).

For the compound `O=C(COC(=O)/C=C/c1ccc(OC(F)F)cc1)NC1CCCCC1`, the Potency result was “inactive”.

Turning to `Cc1nn(-c2ccc(F)cc2)c(Cl)c1/C=C(/CCC(=O)O)c1nc2ccccc2s1`, the Potency entry was “inactive”.

For `CCOC(=O)c1c(C)nc2c(c1C)c(=O)oc1ccccc12`, the Potency result was “inactive”.
